“And” between values parts separate entries of the source, which are not always exact repeats. Equal values may be shown once. Results filed as inconclusive are left out. Where a structure was tested more than once in an assay, its records may differ in their call. The source made the active and inactive calls. How the source made its calls: active means hit-call score of the fitted dose curve at least 0.9, where 1 is the maximum; inconclusive means response in the unintended direction; inactive means score below 0.9.
Columns and labels:
[1] = ATG_M_32_XSP2: Attagene TRANS-FACTORIAL Multi-Species (XSP2) HepG2 Assay for M19 Transcription Factor (Internal Marker) (AID 2283826)
Summary of the method: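 Read-out: fluorescent reporter mRNA fragments resolved by capillary electrophoresis after RT-PCR, gain-of-signal versus DMSO baseline. Cells were human HepG2 carrying transfected multi-reporter units, exposed 24 h. Medium contained 3 nM 6-alpha-fluorotestosterone plus 1.5 nM norgestrel.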

[2] = target: Estrogen receptor (Homo sapiens) (UniProt P03372); experiment: ATG_hERa_XSP2: Attagene TRANS-FACTORIAL Multi-Species (XSP2) HepG2 Assay for human Estrogen Receptor (ERa) (AID 2283827)
Chain of Estrogen receptor (Homo sapiens) (P03372 whole entry, looked up, the tested form may be a part): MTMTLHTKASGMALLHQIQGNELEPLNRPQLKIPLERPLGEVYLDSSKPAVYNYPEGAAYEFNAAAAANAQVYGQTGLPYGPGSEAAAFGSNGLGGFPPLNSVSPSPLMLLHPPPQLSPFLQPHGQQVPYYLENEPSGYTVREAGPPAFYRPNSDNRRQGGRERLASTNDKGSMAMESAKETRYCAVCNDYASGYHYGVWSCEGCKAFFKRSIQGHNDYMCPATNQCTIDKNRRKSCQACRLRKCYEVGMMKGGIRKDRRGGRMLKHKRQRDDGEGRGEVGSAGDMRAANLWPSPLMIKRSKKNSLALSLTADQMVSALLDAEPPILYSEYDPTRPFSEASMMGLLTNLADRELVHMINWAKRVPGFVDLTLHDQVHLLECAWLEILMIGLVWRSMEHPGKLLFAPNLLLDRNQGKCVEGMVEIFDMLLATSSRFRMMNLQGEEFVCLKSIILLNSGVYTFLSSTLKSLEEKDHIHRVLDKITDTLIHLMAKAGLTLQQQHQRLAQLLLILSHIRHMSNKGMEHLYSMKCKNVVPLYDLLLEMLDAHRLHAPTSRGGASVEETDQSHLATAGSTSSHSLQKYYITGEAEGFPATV
Summary of the method: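 HepG2 cells transiently transfected with multiplexed GAL4-UAS reporters driven by chimeric receptor-Gal4 proteins, dosed 24 h with 3 nM 6-alpha-fluorotestosterone and 1.5 nM norgestrel present. Reporter mRNA by RT-PCR and capillary electrophoresis; gain-of-signal fit versus DMSO.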

[3] = test system: frog Estrogen Receptor (ER2), gene 100174814; experiment: ATG_frER2_XSP2: Attagene TRANS-FACTORIAL Multi-Species (XSP2) HepG2 Assay for frog Estrogen Receptor (ER2) (AID 2283828)
Summary of the method: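 HepG2 cells transiently transfected with multiplexed GAL4-UAS reporter units expressing chimeric frog ER2–Gal4 protein; reporter mRNA measured 24 h after chemical dosing by RT-PCR, fluorescent labeling and capillary electrophoresis. Gain-of-signal fitted relative to DMSO baseline.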

[4] = target: Peroxisome proliferator-activated receptor gamma (Homo sapiens) (UniProt P37231); experiment: ATG_hPPARg_XSP2: Attagene TRANS-FACTORIAL Multi-Species (XSP2) HepG2 Assay for human Peroxisome Proliferator-activated Receptor gamma (PPARg) (AID 2283829);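 further: actives raise reporter mRNA above DMSO so AC50 reflects PPARg activation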
Chain of Peroxisome proliferator-activated receptor gamma (Homo sapiens) (P37231 whole entry, looked up, the tested form may be a part): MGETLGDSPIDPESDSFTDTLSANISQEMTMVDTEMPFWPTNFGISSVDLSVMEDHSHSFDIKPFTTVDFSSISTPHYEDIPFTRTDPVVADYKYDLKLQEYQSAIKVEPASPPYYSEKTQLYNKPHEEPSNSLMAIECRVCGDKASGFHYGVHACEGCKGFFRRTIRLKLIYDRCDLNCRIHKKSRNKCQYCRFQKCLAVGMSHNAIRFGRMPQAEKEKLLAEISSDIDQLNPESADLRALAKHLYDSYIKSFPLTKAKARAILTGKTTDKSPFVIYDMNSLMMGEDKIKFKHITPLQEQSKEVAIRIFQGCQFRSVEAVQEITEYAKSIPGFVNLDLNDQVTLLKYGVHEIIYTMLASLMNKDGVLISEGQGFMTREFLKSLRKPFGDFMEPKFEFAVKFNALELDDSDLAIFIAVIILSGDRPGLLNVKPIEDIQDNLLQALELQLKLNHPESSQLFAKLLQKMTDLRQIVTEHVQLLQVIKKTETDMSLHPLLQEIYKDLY
Summary of the method: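 Transient MRTU transfection, HepG2; TRANS format (exogenous NR-Gal4 chimeras). 24 h chemical exposure with 3 nM 6-alpha-fluorotestosterone and 1.5 nM norgestrel present. Readout: reporter mRNA via RT-PCR/CE fluorescence, up-direction vs DMSO.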

[5] = target: mouse Peroxisome Proliferator-activated Receptor gamma (PPARg), Pparg (gene 19016) (UniProt P37238); experiment: ATG_mPPARg_XSP2: Attagene TRANS-FACTORIAL Multi-Species (XSP2) HepG2 Assay for mouse Peroxisome Proliferator-activated Receptor gamma (PPARg) (AID 2283830);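 further: hits are gains in reporter mRNA above DMSO so AC50 marks activation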
Chain of mouse Peroxisome Proliferator-activated Receptor gamma (PPARg), Pparg (gene 19016) (P37238 whole entry, looked up, the tested form may be a part): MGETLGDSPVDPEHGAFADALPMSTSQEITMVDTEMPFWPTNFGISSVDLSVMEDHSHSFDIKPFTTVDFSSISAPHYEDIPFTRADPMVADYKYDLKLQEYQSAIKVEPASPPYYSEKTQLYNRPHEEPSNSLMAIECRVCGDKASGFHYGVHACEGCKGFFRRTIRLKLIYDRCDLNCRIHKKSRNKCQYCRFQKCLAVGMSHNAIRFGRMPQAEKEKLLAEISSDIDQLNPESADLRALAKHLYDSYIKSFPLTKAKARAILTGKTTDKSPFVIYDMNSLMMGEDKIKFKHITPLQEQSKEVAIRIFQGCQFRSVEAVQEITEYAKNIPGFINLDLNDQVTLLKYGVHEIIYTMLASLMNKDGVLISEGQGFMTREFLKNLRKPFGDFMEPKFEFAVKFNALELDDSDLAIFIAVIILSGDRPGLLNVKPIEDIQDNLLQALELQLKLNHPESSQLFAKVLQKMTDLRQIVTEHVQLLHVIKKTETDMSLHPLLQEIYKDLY
Summary of the method: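 HepG2 cells transiently transfected with GAL4-UAS reporter units for chimeric NR-Gal4 proteins including mouse PPARg, exposed 24 h; medium contained 3 nM 6-alpha-fluorotestosterone and 1.5 nM norgestrel. Reporter mRNA quantified by RT-PCR, HpaI digestion and capillary electrophoresis, vs DMSO.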

[6] = target: Nuclear receptor subfamily 1 group I member 2 (Mus musculus) (UniProt O54915); experiment: ATG_mPXR_XSP2: Attagene TRANS-FACTORIAL Multi-Species (XSP1) HepG2 Assay for mouse Pregnane X Receptor (PXR) (AID 2283831)
Chain of Nuclear receptor subfamily 1 group I member 2 (Mus musculus) (O54915 whole entry, looked up, the tested form may be a part): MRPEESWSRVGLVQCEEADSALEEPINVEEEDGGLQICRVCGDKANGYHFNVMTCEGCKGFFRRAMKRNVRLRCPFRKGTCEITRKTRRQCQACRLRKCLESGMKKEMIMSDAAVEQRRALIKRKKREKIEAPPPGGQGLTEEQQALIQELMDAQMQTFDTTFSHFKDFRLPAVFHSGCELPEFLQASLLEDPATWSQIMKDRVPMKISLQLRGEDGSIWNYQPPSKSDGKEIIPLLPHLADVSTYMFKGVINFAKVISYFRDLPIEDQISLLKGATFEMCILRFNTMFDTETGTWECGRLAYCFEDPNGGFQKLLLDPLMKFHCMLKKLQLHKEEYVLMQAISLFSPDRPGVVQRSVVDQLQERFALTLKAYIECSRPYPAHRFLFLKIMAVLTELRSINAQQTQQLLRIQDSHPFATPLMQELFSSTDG
Summary of the method: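 Transient HepG2 transfection, multiplexed GAL4-UAS reporters, NR-GAL4 chimeras. 24 h compound exposure. Readout: reporter mRNA, RT-PCR, fluorescent capillary electrophoresis; positive direction vs DMSO baseline.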

[7] = target: zebrafish Thyroid Hormone Receptor alpha (TRa), thraa (gene 30670) (UniProt Q98867); experiment: ATG_zfTRa_XSP2: Attagene TRANS-FACTORIAL Multi-Species (XSP1) HepG2 Assay for zebrafish Thyroid Hormone Receptor alpha (TRa) (AID 2283832);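 further: actives raise zebrafish TRa-Gal4 reporter transcript above DMSO baseline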
Chain of zebrafish Thyroid Hormone Receptor alpha (TRa), thraa (gene 30670) (Q98867 whole entry, looked up, the tested form may be a part): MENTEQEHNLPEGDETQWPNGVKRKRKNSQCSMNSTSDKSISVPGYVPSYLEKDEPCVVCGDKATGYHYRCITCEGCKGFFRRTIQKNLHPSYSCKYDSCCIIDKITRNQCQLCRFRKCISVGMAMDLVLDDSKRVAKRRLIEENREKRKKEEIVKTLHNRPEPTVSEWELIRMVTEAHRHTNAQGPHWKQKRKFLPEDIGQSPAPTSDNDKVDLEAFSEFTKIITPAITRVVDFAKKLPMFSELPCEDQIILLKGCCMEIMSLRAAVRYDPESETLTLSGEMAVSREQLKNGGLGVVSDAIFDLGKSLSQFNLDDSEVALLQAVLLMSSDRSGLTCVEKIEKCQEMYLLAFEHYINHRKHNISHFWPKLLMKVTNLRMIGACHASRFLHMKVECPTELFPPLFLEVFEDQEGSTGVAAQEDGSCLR
Summary of the method: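 HepG2 cells transiently transfected with multiplexed GAL4-UAS reporter units expressing chimeric NR-Gal4 proteins; 24 h after dosing, reporter mRNA measured by RT-PCR, FAM labelling, HpaI digestion and capillary electrophoresis; gain of signal versus DMSO baseline.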

[8] = test system: zebrafish Peroxisome Proliferator-activated Receptor gamma (PPARg), gene 557037; experiment: ATG_zfPPARg_XSP2: Attagene TRANS-FACTORIAL Multi-Species (XSP2) HepG2 Assay for zebrafish Peroxisome Proliferator-activated Receptor gamma (PPARg) (AID 2283833);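 further: reporter mRNA from a zebrafish PPARg GAL4 chimera measured by RT-PCR and capillary electrophoresis; actives increase reporter signal over DMSO so AC50 reflects activation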
Summary of the method: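 Transfect HepG2 with multiplexed GAL4-UAS reporter constructs; dose chemical 24 h; isolate RNA, reverse-transcribe, PCR-amplify, label and digest reporter products; resolve by capillary electrophoresis. Activity taken as increase over DMSO.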

[9] = test system: turtle Thyroid Hormone Receptor, alpha (TRa), gene 101949057; experiment: ATG_trTRa_XSP2: Attagene TRANS-FACTORIAL Multi-Species (XSP1) HepG2 Assay for turtle Thyroid Hormone Receptor, alpha (TRa) (AID 2283834);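 further: hits raise reporter mRNA over the DMSO baseline so AC50 marks activators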
Summary of the method: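 Readout: reporter mRNA induction, fluorescence after RT-PCR, HpaI digestion and capillary electrophoresis. Transiently transfected HepG2, exogenous NR-Gal4 chimera driving GAL4-UAS reporter, 24 h compound exposure. Activity fitted upward relative to DMSO baseline.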

[10] = test system: frog Androgen Receptor (AR), gene 399456; experiment: ATG_frAR_XSP2: Attagene TRANS-FACTORIAL Multi-Species (XSP2) HepG2 Assay for frog Androgen Receptor (AR) (AID 2283824);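 further: reporter mRNA from GAL4-UAS units driven by Xenopus AR-Gal4 chimera; actives raise reporter signal above DMSO so AC50 reflects agonist-like induction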
Protocol: ATG_XSP2_multi-species_TRANS is a cell-based, multiplexed assay created by modifying the existing Attagene TRANS-FACTORIAL system to include a panel of nuclear receptors from some or all the following species: human (Homo sapiens), mouse (Mus musculus), frog (Xenopus laevis), zebrafish (Danio rerio), chicken (Gallus gallus), and turtle (Chrysemys picta). The ECOTOX-FACTORIAL format uses HepG2, a human liver cell line, with measurements taken at 24 hours after chemical dosing in a 24-well plate. Xsp2 included 3 nM 6-alpha-fluorotestosterone and 1.5 nM norgestrel to stimulate the androgen receptor.ATG_frAR_XSP2 is one of 29 assay components measured or calculated from the ATG_XSP2_multi-species_TRANS assay. It is designed to make measurements of mRNA induction, a form of inducible reporter, as detected with fluorescence intensity signals by Reverse transcription polymerase chain reaction (RT-PCR) and Capillary electrophoresis technology.The assay endpoint ATG_frAR_XSP2 was analyzed in the positive analysis fitting direction relative to DMSO as the negative control and baseline of activity. […] Furthermore, this assay endpoint can be referred to as a primary readout, because this assay has produced multiple assay endpoints where this one serves a reporter gene function. […]

Measured: AC50

CCC(C)(C)c1ccc(O)cc1
active: [2] 6.43 µM and 3.44 µM | [3] 27.9 µM and 3.07 µM | [8] 165 µM and 100 µM
not listed: [9] | [10]
inactive: all other assays above

CC(C)(C)c1ccc(O)cc1
active: [3] 14.9 µM and 6.96 µM
not listed: [2] | [6] | [10]
inactive: all other assays above

CCCCc1ccc(O)cc1
inactive: [6] | [7] | [8]
active: [2] 4.58 µM and 3.47 µM | [3] 4.69 µM and 2.33 µM | [4] 100 µM | [5] 74.6 µM and 93.5 µM

O=P(Oc1ccccc1)(Oc1ccccc1)Oc1ccccc1
inactive: [1] | [7] | [9]
active: [2] 1.44 µM | [3] 2.82 µM | [4] 4.79 µM | [5] 5.79 µM | [6] 0.303 µM | [8] 9.78 µM

c1ccc2c(c1)Nc1ccccc1S2
inactive: [6] | [7] | [8] | [9]
active: [2] 12.7 µM and 8.42 µM | [3] 16.7 µM and 5.21 µM | [4] 22.2 µM and 21.7 µM | [5] 27.6 µM and 21.1 µM | [6] 4.49 µM

O=S(=O)(c1ccc(O)cc1)c1ccc(O)cc1
inactive: [10] | [6] | [7] | [9]
active: [10] 8.07 µM | [2] 1.87 µM and 2.38 µM | [3] 26.9 µM and 5.73 µM | [4] 8.88 µM and 28.6 µM | [5] 33.1 µM and 63.1 µM

— PubChem BioAssay (EPA / NIEHS)
